From PubChem BioAssay
Rows were chosen to be rich in hits. Some 1.8% of all compounds tested hit in one or more screens of this group.
Fam108B counter = blocks mouse Fam108B hydrolase in RBBP9 counter-screen; inhibition, % at 9.51 µM; recombinant Fam108B, FP-Rh probe fluorescence polarization; 300,000 compounds, 0.33% hits;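 active = inhibition above the screen mean inhibition plus 3 SD, computed separately per campaign, cut at about 18% in these data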;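 note: inhibitors lower polarization as less probe binds the enzyme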
PAD4 FP inh = PAD4 (human) enzyme inhibition; Q9UM07; recombinant PAD4, RCA probe fluorescence polarization; inhibition, % at 6.36 µM; 330,000 compounds, 0.41% hits;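 active = percent inhibition above a cutoff equal to the mean of all tested compounds plus 3 SD, cut at about 15% in these data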
Target sequence (Q9UM07 whole entry, looked up): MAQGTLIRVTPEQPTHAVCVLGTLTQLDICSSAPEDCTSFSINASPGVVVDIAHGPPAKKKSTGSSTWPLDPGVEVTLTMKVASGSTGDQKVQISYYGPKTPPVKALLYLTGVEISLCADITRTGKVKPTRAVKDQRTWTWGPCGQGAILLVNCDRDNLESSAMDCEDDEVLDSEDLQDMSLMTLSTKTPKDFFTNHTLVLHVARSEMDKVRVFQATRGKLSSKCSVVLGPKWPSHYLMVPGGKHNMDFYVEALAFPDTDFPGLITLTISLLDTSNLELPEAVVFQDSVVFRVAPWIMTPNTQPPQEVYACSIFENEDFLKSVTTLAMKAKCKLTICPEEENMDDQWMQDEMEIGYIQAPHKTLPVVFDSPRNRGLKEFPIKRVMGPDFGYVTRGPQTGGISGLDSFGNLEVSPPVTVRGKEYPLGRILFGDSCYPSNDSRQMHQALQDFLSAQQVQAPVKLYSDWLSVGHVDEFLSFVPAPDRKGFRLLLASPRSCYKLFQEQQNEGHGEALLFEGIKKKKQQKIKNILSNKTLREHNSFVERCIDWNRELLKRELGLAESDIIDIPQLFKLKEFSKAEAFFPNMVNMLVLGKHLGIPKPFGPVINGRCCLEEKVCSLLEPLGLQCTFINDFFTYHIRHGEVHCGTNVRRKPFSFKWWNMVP
GSTO1 inh = blocks human GSTO1 in RBBP9 counter-screen | P78417 | recombinant GSTO1, activity-based probe fluorescence polarization | inhibition, % at 5.96 µM | 300,000 compounds, 1.1% hits | AID 1974;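 active = inhibition above the campaign mean inhibition plus 3 SD, cut at about 35% in these data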
LYPLA2 counter = LYPLA2 (human) inhibition in PME1 counter-screen | inhibition, % at 5.9 µM | AID 2177 | O95372 | recombinant LYPLA2, FP-Rh probe fluorescence polarization | 320,000 compounds, 0.38% hits;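 active = inhibition above the screen-wide mean plus 3 SD, limit set per campaign, cut at about 26% in these data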
PME-1 inh = blocks human protein phosphatase methylesterase 1. recombinant PME-1, FP-Rh probe fluorescence polarization. inhibition, % at 5.9 µM. 320,000 compounds, 0.53% hits;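 active = inhibition above the campaign mean of all compounds plus 3 SD, cut at about 26% in these data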;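 note: competitive labeling of PME-1 active site by serine hydrolase directed probe; inhibitors block probe labeling so polarization falls and inhibition rises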
LYPLA1 inh = counter-screen for PME1 inhibitors: inhibitors of human LYPLA1; inhibition, % at 5.9 µM; 320,000 compounds, 0.16% hits; recombinant LYPLA1, FP-Rh probe fluorescence polarization; AID 2174; O75608;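 active = inhibition above the mean of all tested compounds plus 3 SD, set per campaign, cut at about 14% in these data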;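 note: inhibitors block serine hydrolase probe labeling of LYPLA1 so polarization falls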
GSTO1 inh conf = confirmation of human GSTO1 inhibitors; shares compounds with GSTO1 inh; recombinant GSTO1, probe fluorescence polarization; inhibition, % at 5.96 µM; 2,400 compounds, 54% hits;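 active = inhibition above the primary screen's cutoff, its mean inhibition plus 3 SD, cut at about 35% in these data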;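 note: loss of polarization as inhibitors block binding of rhodamine sulfonate ester activity probe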
GSTO1 recomb ABPP = inhibitors of recombinant human GSTO1. shares compounds with GSTO1 inh. gel ABPP SE-Rh probe fluorescence. inhibition, % at 1 µM. 130 compounds, 30% hits;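 active = inhibition of the enzyme GSTO1 above about 75%, limit read from the data; inactive = inhibition below that limit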
Large screens that a line does not name were inactive (follow-up assays come after a bar, where shown).

Cc1n[nH]c(=S)n1/N=C/c1ccc(-c2ccccc2[N+](=O)[O-])o1	none
CCc1ccccc1NC(=O)C1CCN(C(=O)N2CCOc3ccccc32)CC1	none
CN(CC(=O)NCc1ccco1)S(=O)(=O)c1cccc2cccnc12	none
Cc1cc(C(=O)CN2C(=O)c3ccccc3S2(=O)=O)c(C)n1CC1CCCO1 (stereo not given)	GSTO1 inh 73.1 | GSTO1 inh conf inactive
O=C(OCC(=O)N1CCC(c2ccccc2)=N1)c1ccc([N+](=O)[O-])s1	GSTO1 inh 58 | GSTO1 inh conf inactive
COc1ccccc1/C=N/NC(=O)c1cc2c(ccc3ccccc32)o1	none
NC(=O)NC(=O)c1nccnc1C(=O)O	none
CCOC(=O)N1CCN(C(=O)Cc2ccc(Cl)cc2)CC1	none
O=C1N=C(N2CCOCC2)S/C1=C/c1cc2c(cc1[N+](=O)[O-])OCO2	GSTO1 inh 64.1 | GSTO1 inh conf 47.8
O=C(Nc1ccc2c(c1)nc1n2CCN(Cc2ccccc2)C1)c1cccs1	none
Cc1cccc(N(Cc2cc(=O)[nH]c3ccccc23)C(=O)C(C)C)c1	none
CNc1c(C(=O)O)ccc2c1C(=O)c1ccccc1C2=O	none
COc1ccc(NC(=O)CCc2nnc3ccc(NCc4ccco4)nn23)cc1OC	none
CCN(CC)c1ccc2c(c1)CCCN2	GSTO1 inh 42.1 | GSTO1 inh conf inactive
Cc1[nH]c2ccccc2c1C(=O)COC(=O)c1ccc([N+](=O)[O-])s1	GSTO1 inh 52 | GSTO1 inh conf inactive
N#C/C(=C\c1c(N2CCC(C(N)=O)CC2)nc2ccccn2c1=O)C(=O)NCc1ccco1	GSTO1 inh 45.0 | GSTO1 inh conf inactive
Cc1cc(C)c[n+](-c2nc3ccccc3nc2C(=C=[N-])C#N)c1	GSTO1 inh 44.6 | GSTO1 inh conf inactive
CC1CCCC(NC(=O)COC(=O)c2ccccc2[N+](=O)[O-])C1C (stereo not given)	none
N#CC1=C(N)Oc2n[nH]c(-c3cccnc3)c2C1c1ccc([N+](=O)[O-])o1 (stereo not given)	GSTO1 inh 42 | GSTO1 inh conf inactive
CC(OC(=O)/C=C/c1cccs1)C(=O)Nc1ccc(C(N)=O)cc1 (stereo not given)	none (no result: Fam108B counter, GSTO1 inh)
COc1ccccc1C(=O)NC(=S)Nc1ccccc1N1CCCC1	GSTO1 inh 39.7 | GSTO1 inh conf inactive
CC(C)CNC(=O)NC1(C(F)(F)F)Oc2ccccc2O1	GSTO1 inh 50.6 | GSTO1 inh conf inactive
COC(=O)c1ccc(C(=O)OC)c(NC(=O)CN2CCN(c3ccccc3OC)CC2)c1	none
Cn1c(=O)oc2cc(NC(=O)CCl)ccc21	GSTO1 inh 76 | GSTO1 inh conf 87
Nc1cc(OCC(F)(F)F)cc([N+](=O)[O-])c1	none
CC(C)(C)c1nnc(N/N=C/c2ccccc2O)n(N)c1=O	none
CCOC(=O)C1=C(Cc2ccc(F)cc2)C(=O)c2ccccc2C1=O	GSTO1 inh 38 | GSTO1 inh conf inactive
Cc1ccc(S(=O)(=O)N[C@@H](Cc2ccccc2)C(=O)CCl)cc1	GSTO1 inh 45.0 | GSTO1 inh conf 55.0
COc1ccc(C(CNC(=O)C2COc3ccccc3O2)N2CCCC2)cc1 (stereo not given)	none (no result: Fam108B counter, GSTO1 inh)
Cc1c(Cl)cccc1NC(=O)c1ccccc1-c1ccccc1C(=O)O	none
CN(C)C(=O)C[n+]1ccc(/C=N/O)cc1	none
Nc1nn(-c2ccccc2)c(N)c1N=Nc1ccc2c(c1)OCO2	none
O=C(CCl)N1c2ccccc2SCC1c1ccccc1 (stereo not given)	GSTO1 inh 85.7 | GSTO1 inh conf 93.6 | GSTO1 recomb ABPP 75.0
COc1ccc(/C=C2/C(=O)N(Cc3ccccc3)N=C2C)cc1	GSTO1 inh 40 | GSTO1 inh conf inactive
CC1CCC(NC(=O)CCS(=O)(=O)c2ccc3c(c2)NC(=O)CS3)CC1 (stereo not given)	none
O=[N+]([O-])c1ccc(N(CC2CO2)S(=O)(=O)c2ccccc2)cc1 (stereo not given)	GSTO1 inh 85 | GSTO1 inh conf 92 | GSTO1 recomb ABPP inactive
COC(=O)C1=CO[C@@H](O[C@@H]2O[C@H](CO)[C@@H](O)[C@H](O)[C@H]2O)C2C1CC(O)O[C@H]2C (stereo not given in full)	none (no result: Fam108B counter, GSTO1 inh, LYPLA2 counter, PME-1 inh, LYPLA1 inh)
O=C(NCc1cccnc1)NC1(C(F)(F)F)Oc2ccccc2O1	GSTO1 inh 41.4 | GSTO1 inh conf inactive
CC(=O)Nc1ccc(NC(=O)C(C)OC(=O)CC23CC4CC(CC(Br)(C4)C2)C3)cc1 (stereo not given)	none (no result: Fam108B counter, GSTO1 inh, LYPLA2 counter, PME-1 inh, LYPLA1 inh)
S=C(NCCOCCOCCNC(=S)Nc1ccccc1)Nc1ccccc1	none
CC(C)(C)NC(=O)CN1CCN(C(=O)CCl)CC1	GSTO1 inh 82 | GSTO1 inh conf 96 | GSTO1 recomb ABPP inactive
COc1cc(NS(C)(=O)=O)c(OC)cc1NC(=O)c1cccc(F)c1	none
O=C(N=Nc1c(O)[nH]c2ccc([N+](=O)[O-])cc12)c1ccccc1[N+](=O)[O-]	GSTO1 inh 43 | GSTO1 inh conf 46
O=C(c1cc2sccc2n1Cc1ccccc1)N1CCN(c2nc3ccccc3s2)CC1	none
O=c1c2ccccc2[nH]c2ccc(F)cc12	none
Cc1ccc(NC(=O)COC(=O)CC2CCCC2)cc1Cl	none
CCN(CC)S(=O)(=O)c1ccc(NC(=O)c2ccc(OCC3CCCO3)cc2)cc1 (stereo not given)	none (no result: Fam108B counter, GSTO1 inh)
O=C(N/N=C/c1ccc([N+](=O)[O-])o1)c1ccc(NS(=O)(=O)c2cccs2)cc1	GSTO1 inh 55 | GSTO1 inh conf inactive
CC(C)C[C@H]1CN=C(Nc2ccccc2)N1CC1CCC(C(C)(C)C)CC1 (stereo not given in full)	none
C/C(=N\NC(=O)c1cc2ccccc2cc1O)c1ccccn1	none
Cc1ccc(S(=O)(=O)N(CC2CO2)c2cccc([N+](=O)[O-])c2)cc1 (stereo not given)	GSTO1 inh 97 | GSTO1 inh conf 97 | GSTO1 recomb ABPP inactive
CCNc1nc(NCC)nc(N/N=C/c2ccc(O)c(O)c2)n1	GSTO1 inh 38.2 | GSTO1 inh conf inactive
CCc1cccc2c(C(=O)COC(=O)c3ccc([N+](=O)[O-])s3)c[nH]c12	GSTO1 inh 52.7, PME-1 inh 28.6 | GSTO1 inh conf inactive
O=S(=O)(c1ccccc1)N(CC1CO1)c1cccc2ccccc12 (stereo not given)	GSTO1 inh 75 | GSTO1 inh conf 90 | GSTO1 recomb ABPP inactive
CCC(=O)N(CC)C1=C(O)c2ccccc2C(=O)C1=O	GSTO1 inh 38 | GSTO1 inh conf inactive
COc1ccc(Cl)cc1NC(=O)CCS(=O)(=O)c1ccc(C)cc1	none
